Data: PubChem BioAssay AID1645855 (Buhrlage Lab, Dana-Farber Cancer Institute and Novartis …, 2021)
Screen size: about 47,000 compounds; about 3,100 (6.6%) were called active. The sample as a whole holds a higher share of actives than the screen did. Unmarked numbers belong to inactive results. Rule as the data show it: active = inhibition above about 30%; inactive = the rest.

What follows are molecules tested against Ubiquitin carboxyl-terminal hydrolase 17-like protein 5 (Homo sapiens) (UniProt A8MUK1) (assay: blocks human USP17 ubiquitin-rhodamine cleavage (AID 1645855)). Conditions: purified USP17, Ub-rhodamine cleavage fluorescence, 3 h; at 50 µM; active compounds read high.
Sequence of Ubiquitin carboxyl-terminal hydrolase 17-like protein 5 (Homo sapiens) (A8MUK1 whole entry, looked up): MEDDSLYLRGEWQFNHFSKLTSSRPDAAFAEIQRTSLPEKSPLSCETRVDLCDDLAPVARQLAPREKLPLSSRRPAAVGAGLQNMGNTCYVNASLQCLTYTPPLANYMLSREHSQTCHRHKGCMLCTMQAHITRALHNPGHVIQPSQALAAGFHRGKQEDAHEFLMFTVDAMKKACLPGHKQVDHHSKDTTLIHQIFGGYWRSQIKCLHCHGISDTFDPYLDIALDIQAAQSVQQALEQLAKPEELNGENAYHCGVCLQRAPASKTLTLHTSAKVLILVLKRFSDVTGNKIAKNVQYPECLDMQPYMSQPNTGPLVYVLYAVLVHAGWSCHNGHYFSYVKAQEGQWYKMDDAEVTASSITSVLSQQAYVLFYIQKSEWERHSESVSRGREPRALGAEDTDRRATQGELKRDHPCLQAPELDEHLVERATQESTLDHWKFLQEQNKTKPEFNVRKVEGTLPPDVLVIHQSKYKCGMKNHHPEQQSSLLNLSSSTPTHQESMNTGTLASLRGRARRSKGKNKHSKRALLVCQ

Row | Compound | inhibition
1 | CCc1ccc(C(=O)Cn2c(N3CCOCC3)nc3ccccc32)cc1 | -2.13%
2 | COc1ccc(C)cc1NC(=O)Cn1c(=O)nc(N(C)c2ccccc2)c2ccccc21 | 14.1%
3 | COc1cccc(CNS(=O)(=O)c2cc3[nH]c4c(c3cc2C)C(=O)CCC4)c1 | -25.1%
4 | Cc1cccc(NC(=O)Cn2c(C)ccc(NC(=O)Nc3cccc(C)c3)c2=O)c1 | 14%
5 | COc1ccc(CCNC(=O)CSc2cn(CCNC(=O)c3ccccc3C)c3ccccc23)cc1OC | 18.8%
6 | O=S(Cc1cc(Sc2ccccc2)nc(-c2ccccn2)n1)c1ccc(Cl)cc1 (configuration not stated) | -9.57%
7 | COc1cccc([C@@H]2C[C@]3(C)NC(=O)CCCC[C@@H]3N2C(=O)c2cnn(C)c2)c1 | -8.06%
8 | CCOc1ccccc1CNC(=O)CCn1c(-c2ccc(F)cc2)cc(C(C)=O)c1C | -2.37%
9 | Clc1cc2nc(N3CCN(c4ccccn4)CC3)c3nncn3c2cc1Cl | 31.5% (active)
10 | CC(C)Cc1cc(-c2nn3c(-c4ccccc4Cl)nnc3s2)n[nH]1 | 42.6% (active)
11 | N#Cc1ccccc1Cn1c(=O)n(CCCC(=O)NCc2ccc(F)cc2)c(=O)c2ccccc21 | 30.8% (active)
12 | O=C(NCc1ccco1)c1ccc2c(=O)nc3c(-c4ccc(F)cc4)n[nH]n3c2c1 | 11.8%
13 | COc1nc(OC)nc(N2CCC(c3nc(C)cc(-c4ncc[nH]4)n3)CC2)n1 | -10.1%
14 | CC1=C(C(=O)Nc2ccccc2)C(c2cccnc2)n2nc(CCCO)nc2N1 (configuration not stated) | -9.97%
15 | CNC(=O)c1cc(-c2ccccc2)c(N2CCOCC2)s1 | 2.58%
16 | COc1ccccc1CNC(=O)C1CCN(S(C)(=O)=O)c2ccccc2O1 (configuration not stated) | 1.45%
17 | CNC(=O)[C@@]12CCC3(CCN(C(=O)c4cc(C)on4)CC3)[C@@H]1CN(C)C2 | 3.02%
18 | CCOc1ccccc1NC(=O)Cc1cccs1 | 43.3% (active)
19 | O=C(Cn1cnc2ccccc21)N1CCCc2ccccc21 | -1.89%

Row | Compound | inhibition
20 | Cc1cnc2nc3c(cc2c1)CN(S(=O)(=O)c1cccc2cccnc12)CC3 | -136%
21 | CCS(=O)(=O)n1nc(NCc2ccccc2)nc1NCc1ccccc1 | 1.97%
22 | O=c1[nH]c(-c2ccncc2)nc2c1CCN(Cc1cn[nH]c1-c1ccc(Cl)cc1)C2 | -0.0464%
23 | COc1ccccc1CNC(=O)c1ccc(-n2nc(C)c3c2CCCC3=O)cc1 | -3.98%
24 | Cc1nn(C)c(C)c1CN(C(=O)Cn1cc(C(C)C)nn1)C1CC1 | -1.87%
25 | Cc1ccccc1NC(=O)CSc1nnc(C2CC2)n1Cc1ccccc1 | -1.39%
26 | Cn1nc(C(=O)NCCN2CCOCC2)c2c1-c1ccccc1CC2 | 2.07%
27 | O=C(c1cc2ccccc2[nH]1)N1CCCC2(COCCN(c3cccnc3)C2)C1 (configuration not stated) | 16.4%
28 | CCOC(=O)c1cc2c(ccn2-c2ccc(F)cc2)n1Cc1ncc(C)c(OC)c1C | -32%
29 | c1ccc(-c2nc3c4ccccc4nc(NC4CCCC4)n3n2)cc1 | -4.03%
30 | COC(=O)c1ccc(C(=O)NCC2(O)CCc3ccccc32)cc1 (configuration not stated) | -0.0822%
31 | O=C1CCC(=O)N(O)CCCCCNC(=O)CCC(=O)N(O)CCCCCNC(=O)CCC(=O)N(O)CCCCCN1 | 23.5%
32 | O=C(NCCC1=CCCCC1)c1ccc(-c2noc(-c3ccccc3)n2)s1 | 2.81%
33 | O=C(NCc1ccccc1)c1cc(-c2ccncc2)n[nH]1 | -3.2%
34 | O=C(CCc1nc2sc3c(c2c(=O)[nH]1)CCCC3)Nc1ccc(F)cc1 | 2.56%
35 | COc1ccc(NC(=O)c2ccnc(Nc3ccc(OC)cc3)c2)cc1 | 68.7% (active)
36 | CC(C)c1nnc(NC(=O)C2CC(=O)N(CCc3ccc(F)cc3)C2)s1 (configuration not stated) | 5.74%
37 | COCCNC(=O)C1c2ccccc2C(=O)N(C2CCCC2)C12CCCCC2 (configuration not stated) | -1.76%
38 | CC(C)c1ccc(S(=O)(=O)N[C@H](C)C(=O)NCc2cscn2)cc1 | 6.37%

Row | Compound | inhibition
39 | Cc1cnc(N2CC[C@@H]3[C@@H](CO[C@@H]3CNS(C)(=O)=O)C2)nc1 | -4.98%
40 | COc1ccc(-c2noc(CNC(=O)CCc3ccccc3)n2)cc1OC | 8.5%
41 | COc1cccc(-c2cc(C(=O)N3CCN(c4ccc(N5CCOCC5)nn4)CC3)[nH]n2)c1 | 33.1% (active)
42 | COc1ccccc1OCCC(=O)Nc1cccc(S(=O)(=O)N(C)C)c1 | 9.63%
43 | Cc1noc(C)c1CN1C[C@H](OCc2ccccn2)[C@H]2OCCC[C@H]21 | -5.79%
44 | Cc1ccn2cc(-c3ccc(NS(=O)(=O)c4cc(C)c(C)cc4C)cc3)nc2n1 | -32.9%
45 | Cc1ccc(Cc2nnc(C(=O)NC(C)c3ccccc3)o2)cc1 (configuration not stated) | 4.41%
46 | Cc1ccc2[nH]c3c(=O)n(Cc4ccccn4)cnc3c2c1 | 48.9% (active)
47 | CN(CC(=O)Nc1cccc(C(F)(F)F)c1)Cc1nc2ccccc2c(=O)[nH]1 | -13.9%
48 | Cc1ccc(-c2cc(C(F)F)n3ncc(C(=O)NCC(C)C)c3n2)cc1 | 36.6% (active)
49 | Cc1ccccc1NC(=O)Cc1csc2nc(-c3ccc(F)cc3)cn12 | 86% (active)
50 | Cc1ccc(-c2nnc(CCC(=O)O)o2)cc1 | -26.7%
51 | O=C(NCc1ccccc1)c1noc2c1CCc1sccc1-2 | 4.73%
52 | Cc1ccccc1NS(=O)(=O)c1cc2c(cc1Cl)NC(=O)CO2 | 11.5%
53 | CCOc1ccccc1NC(=O)Nc1cc(-c2nc3ccccc3o2)ccc1OC | 57.1% (active)
54 | Cc1ccc(CNC(=O)CCNc2cc(C)nc3nc(-c4cccnc4)nn23)cc1 | 6.35%
55 | CNC(=O)c1sc2nccnc2c1C1CCN(c2ccncn2)CC1 | -8.22%
56 | Cc1nn(-c2ccc(F)cc2F)c2c1C(C(=O)c1cc3ccccc3o1)CC(=O)N2 (configuration not stated) | 31.3% (active)
57 | Cn1c(=O)c2c(SCC(=O)N3CCC(Cc4ccccc4)CC3)nc(-c3cccs3)nc2n(C)c1=O | 2.08%
